We go through nine compounds from PubChem BioAssay (NCI).

Assay [1] in a line: NCI Yeast Anticancer Drug Screen. Data for the rad50 strain (AID 155).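 Note: 0% = growth of vehicle-only cultures of the same strain.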 As to conditions: S. cerevisiae rad50 strain growth inhibition, stronger effect = higher value. In short, it runs like this:
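Readout: growth inhibition relative to vehicle-treated cultures. Compound exposure was carried out in a genetically defined yeast strain deficient in DNA damage repair.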

Assay [2] can be described thus: NCI Yeast Anticancer Drug Screen. Data for the mec2-1 strain (AID 157). As to conditions: S. cerevisiae mec2-1 strain, stronger effect = higher value. In short, it runs like this: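 Using mec2-1 yeast: add compound, measure growth, express inhibition versus vehicle-treated cultures.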
Assay [3] can be described thus: NCI Yeast Anticancer Drug Screen. Data for the sgs1 mgt1 strain (AID 161).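 Note: 0% = growth of cultures given vehicle only.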 The settings on record: S. cerevisiae sgs1 mgt1 strain, stronger effect = higher value. In short, it runs like this:
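Percent growth inhibition was derived by comparing compound-exposed mutant yeast with vehicle-exposed cultures. The strain carries alterations in DNA damage repair.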

Assay [4] in a line: NCI Yeast Anticancer Drug Screen. Data for the cln2 rad14 strain (AID 165).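 Note: 0% = growth equal to vehicle treated cultures.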 As to conditions: S. cerevisiae cln2 rad14 strain, stronger effect = higher value. In short, it runs like this: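 Yeast strain cln2 rad14, bearing defects in cell cycle control and DNA repair, serves as the test system; values reflect growth inhibition compared with vehicle.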
The nature of assay [5]: NCI Yeast Anticancer Drug Screen. Data for the bub3 strain (AID 167). As to conditions: S. cerevisiae bub3 mutant strain, stronger effect = higher value. A digest of the protocol:
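Readout: yeast growth inhibition, expressed relative to vehicle-only wells. The test organism is a mutant strain from a panel with lesions in DNA repair or checkpoint genes.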

Assay [6] can be described thus: NCI Yeast Anticancer Drug Screen. Data for the mlh1 rad18 strain (AID 175). As to conditions: S. cerevisiae mlh1 rad18 strain growth inhibition, stronger effect = higher value. A digest of the protocol:
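Steps: expose repair-defective yeast to compound; measure growth; express inhibition against vehicle-treated controls.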

Setting [7] is: at 5.0 µM (retest, dose inferred, filed as 0.5).
Setting [8] is: at 50.0 µM (retest, dose inferred, filed as 5.0).

This is part of a sample that, as a whole, favours compounds with a hit. Of some 79,000 tested, about 15% had one in any assay. Unmarked numbers belong to inactive results. Calls of active or inactive are those of the source. Cut-off read from the data, not from the text of the source: active = growth inhibition above about 70%; inactive = the rest.

For `Cn1nc(-c2ccccc2NC(=O)C(F)(F)F)c(=O)n(C)c1=S`, the growth inhibition in assay [1] (setting [7]) is -3%; in assay [1] (setting [8]), 37%; in assay [1] (at 50.0 µM) it was 56.9%; in assay [2] (setting [7]), 3%; in assay [2] (setting [8]), 21%; in assay [2] (at 50.0 µM), 43.9%. In addition, the growth inhibition is 14% in assay [3] (setting [7]); 25% in assay [3] (setting [8]); 50.5% in assay [3] (at 50.0 µM); -3% in assay [4] (setting [7]); 14% in assay [4] (setting [8]); 33.6% in assay [4] (at 50.0 µM). Besides, the growth inhibition in assay [5] (setting [7]) was 4%; in assay [5] (setting [8]) it was 27%; in assay [5] (at 50.0 µM) it was 27.7%; in assay [6] (setting [7]), 0%; in assay [6] (setting [8]) it was 34%; in assay [6] (at 50.0 µM) it was 73.9% (active).

`Cc1ccc(/C=N/Nc2ccc([N+](=O)[O-])cc2[N+](=O)[O-])cc1`: the growth inhibition in assay [1] (setting [7]) is -2%; in assay [1] (setting [8]), -4%; in assay [1] (at 50.0 µM), 19.4%; in assay [2] (setting [7]), -1%; in assay [2] (setting [8]), -2%; in assay [2] (at 50.0 µM) it was -8.75%. Moreover, the growth inhibition in assay [3] (setting [7]) is -3%; in assay [3] (setting [8]) it was -3%; in assay [3] (at 50.0 µM), 10.6%; in assay [4] (setting [7]), -4%; in assay [4] (setting [8]), -9%; in assay [4] (at 50.0 µM), 20.1%. The growth inhibition in assay [5] (setting [7]) was -3%; in assay [5] (setting [8]), -4%; in assay [5] (at 50.0 µM), -9.15%; in assay [6] (setting [7]) it was -4%; in assay [6] (setting [8]), -4%; in assay [6] (at 50.0 µM) it was -3.9%.

Regarding `O=C1CC(c2ccccc2Cl)C(c2ccccc2Cl)C1` (configuration not stated), the growth inhibition in assay [1] (setting [7]) was -2%; in assay [1] (setting [8]), 97% (active); in assay [1] (at 50.0 µM), 97.5% (active); in assay [2] (setting [7]) it was -6%; in assay [2] (setting [8]) it was 98% (active); in assay [2] (at 50.0 µM), 96% (active). For the same compound, the growth inhibition in assay [3] (setting [7]) was -7%; in assay [3] (setting [8]), 96% (active); in assay [3] (at 50.0 µM), 96.7% (active); in assay [4] (setting [7]), -2%; in assay [4] (setting [8]), 97% (active); in assay [4] (at 50.0 µM) it was 95.5% (active). The growth inhibition in assay [5] (setting [7]) was 0%; in assay [5] (setting [8]) it was 97% (active); in assay [5] (at 50.0 µM), 97.2% (active); in assay [6] (setting [7]), -2%; in assay [6] (setting [8]), 96% (active); in assay [6] (at 50.0 µM), 97.2% (active).

Take `COC(=O)CSc1nc2ccccc2[nH]1`: the growth inhibition in assay [1] (setting [7]) is -146%; in assay [1] (setting [8]) it was -48%; in assay [1] (at 50.0 µM), 27%; in assay [2] (setting [7]) it was -48%; in assay [2] (setting [8]) it was -47%; in assay [2] (at 50.0 µM) it was -11.8%. In addition, the growth inhibition was -64% in assay [3] (setting [7]); -39% in assay [3] (setting [8]); -6.2% in assay [3] (at 50.0 µM); -50% in assay [4] (setting [7]); -59% in assay [4] (setting [8]); -27.1% in assay [4] (at 50.0 µM). For the same compound, the growth inhibition is -63% in assay [5] (setting [7]); -46% in assay [5] (setting [8]); -19.6% in assay [5] (at 50.0 µM); -119% in assay [6] (setting [7]); -119% in assay [6] (setting [8]); -29.6% in assay [6] (at 50.0 µM).

As to `Cc1c(-c2ccccc2)sc(/N=C/c2cc(Br)cc(Br)c2O)c1C#N`, the growth inhibition in assay [1] (setting [7]) was -17%; in assay [1] (setting [8]), 63%; in assay [1] (at 50.0 µM), 5.9%; in assay [2] (setting [7]), 10%; in assay [2] (setting [8]), 34%; in assay [2] (at 50.0 µM), 25.3%. The growth inhibition in assay [3] (setting [7]) was 15%; in assay [3] (setting [8]), 84% (active); in assay [3] (at 50.0 µM), 29%; in assay [4] (setting [7]) it was 11%; in assay [4] (setting [8]), 12%; in assay [4] (at 50.0 µM), 10.8%. In addition, the growth inhibition in assay [5] (setting [7]) is 5%; in assay [5] (setting [8]) it was 75% (active); in assay [5] (at 50.0 µM), 19.2%; in assay [6] (setting [7]), 10%; in assay [6] (setting [8]) it was 60%; in assay [6] (at 50.0 µM), 62.9%.

`CCOC(=O)c1c(C)c2c(n1C)CCc1sc(N)nc1-2`: the growth inhibition in assay [1] (setting [7]) was 14%; in assay [1] (setting [8]), 66%; in assay [1] (at 50.0 µM) it was 96% (active); in assay [2] (setting [7]) it was 7%; in assay [2] (setting [8]), 58%; in assay [2] (at 50.0 µM) it was 96.8% (active). Moreover, the growth inhibition in assay [3] (setting [7]) was 5%; in assay [3] (setting [8]), 65%; in assay [3] (at 50.0 µM), 98.3% (active); in assay [4] (setting [7]) it was -1%; in assay [4] (setting [8]), 26%; in assay [4] (at 50.0 µM), 43.3%. The growth inhibition was 2% in assay [5] (setting [7]); 80% (active) in assay [5] (setting [8]); 96.7% (active) in assay [5] (at 50.0 µM); -1% in assay [6] (setting [7]); 58% in assay [6] (setting [8]); 90.2% (active) in assay [6] (at 50.0 µM).

As for `O=c1oc(-c2cc([N+](=O)[O-])cc([N+](=O)[O-])c2Cl)nc2ccccc12`, the growth inhibition is 29% in assay [1] (setting [7]); 50% in assay [1] (setting [8]); 75.3% (active) in assay [1] (at 50.0 µM); 8% in assay [2] (setting [7]); 22% in assay [2] (setting [8]); 63.5% in assay [2] (at 50.0 µM). The growth inhibition is 13% in assay [3] (setting [7]); 47% in assay [3] (setting [8]); 83.7% (active) in assay [3] (at 50.0 µM); 15% in assay [4] (setting [7]); 44% in assay [4] (setting [8]); 61.5% in assay [4] (at 50.0 µM). In addition, the growth inhibition was 15% in assay [5] (setting [7]); 58% in assay [5] (setting [8]); 82.5% (active) in assay [5] (at 50.0 µM); 1% in assay [6] (setting [7]); 57% in assay [6] (setting [8]); 86.8% (active) in assay [6] (at 50.0 µM).

`Cc1ccc2c(-c3ccccc3)c3ccccc3cc2c1C`: the growth inhibition in assay [1] (setting [7]) was 6%; in assay [1] (setting [8]) it was 3%; in assay [1] (at 50.0 µM), 46.1%; in assay [2] (setting [7]), 13%; in assay [2] (setting [8]), 20%; in assay [2] (at 50.0 µM), 16.9%. For the same compound, the growth inhibition is 8% in assay [3] (setting [7]); 18% in assay [3] (setting [8]); 27.6% in assay [3] (at 50.0 µM); -4% in assay [4] (setting [7]); -11% in assay [4] (setting [8]); 14.5% in assay [4] (at 50.0 µM). Besides, the growth inhibition in assay [5] (setting [7]) was -5%; in assay [5] (setting [8]) it was -16%; in assay [5] (at 50.0 µM) it was 37.6%; in assay [6] (setting [7]), -3%; in assay [6] (setting [8]) it was 2%; in assay [6] (at 50.0 µM), 53.4%.

For the compound `CCCCCCC(/C=C/c1ccccc1)=N\O`, the growth inhibition is 0% in assay [1] (setting [7]); 96% (active) in assay [1] (setting [8]); 98.8% (active) in assay [1] (at 50.0 µM); -1% in assay [2] (setting [7]); 96% (active) in assay [2] (setting [8]); 98.7% (active) in assay [2] (at 50.0 µM). Further, the growth inhibition in assay [3] (setting [7]) was 6%; in assay [3] (setting [8]), 96% (active); in assay [3] (at 50.0 µM), 98.8% (active); in assay [4] (setting [7]) it was -10%; in assay [4] (setting [8]), 96% (active); in assay [4] (at 50.0 µM), 98.2% (active). Moreover, the growth inhibition in assay [5] (setting [7]) was -2%; in assay [5] (setting [8]) it was 94% (active); in assay [5] (at 50.0 µM) it was 98.8% (active); in assay [6] (setting [7]), 2%; in assay [6] (setting [8]), 95% (active); in assay [6] (at 50.0 µM), 99.2% (active).
